# Source: PubChem BioAssay AID1159580 (chemical genetic matrix, 2015)
# Hit rate of the full screen: of about 5,500 compounds, about 2,000 (36%) were called active. About 18% were inconclusive and are not listed. Some of the results follow. A number with no mark means an inactive call. No stated cut-off is given here; in the data, active means normalized growth mostly below about 0.91 (no sharp cut-off); inconclusive means no clear call, values can overlap the other calls; inactive means mostly above about 0.92.
# Assay: chemical genetic growth profiling, strain panel (AID 1159580);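 further: tested at 20 µM; growth read once vehicle control cultures reached saturation at 30 °C; 1 = growth at the plate median or of vehicle wells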
# Conditions: S. cerevisiae deletion strains, growth OD
# [1] = locus YAR019C, strain CDC15, stronger effect = lower value
# [2] = locus YBL105C, strain PKC1, stronger effect = lower value
# [3] = locus YBR135W, strain CKS1, stronger effect = lower value
# [4] = locus YBR136W, strain MEC1, stronger effect = lower value
# [5] = locus YBR160W, strain CDC28, stronger effect = lower value
# [6] = locus YDL017W, strain CDC7, stronger effect = lower value
# [7] = locus YDL028C, strain MPS1, stronger effect = lower value
# [8] = locus YDL101C, strain DUN1, stronger effect = lower value
# [9] = locus YDL108W, strain KIN28, stronger effect = lower value
# [10] = locus YDL132W, strain cdc53, stronger effect = lower value
# [11] = locus YDL214C, strain PRR2, stronger effect = lower value
# [12] = locus YDR052C, strain DBF4, stronger effect = lower value
# [13] = locus YDR054C, strain cdc34, stronger effect = lower value
# [14] = locus YDR226W, strain ADK1, stronger effect = lower value
# [15] = locus YDR477W, strain SNF1, stronger effect = lower value
# [16] = locus YER123W, strain YCK3, stronger effect = lower value
# [17] = locus YER133W, strain GLC7, stronger effect = lower value
# [18] = locus YFL009W, strain cdc4, stronger effect = lower value
# [19] = locus YFL029C, strain CAK1, stronger effect = lower value
# [20] = locus YFR003C, strain YPI1, stronger effect = lower value
# [21] = locus YFR019W, strain FAB1, stronger effect = lower value
# [22] = locus YFR028C, strain CDC14, stronger effect = lower value
# [23] = locus YGR040W, strain KSS1, stronger effect = lower value
# [24] = locus YGR052W, strain FMP48, stronger effect = lower value
# [25] = locus YGR092W, strain DBF2, stronger effect = lower value
# [26] = locus YHR030C, strain SLT2, stronger effect = lower value
# [27] = locus YHR079C, strain IRE1, stronger effect = lower value
# [28] = locus YHR082C, strain KSP1, stronger effect = lower value
# [29] = locus YHR205W, strain SCH9, stronger effect = lower value
# [30] = locus YIL147C, strain SLN1, stronger effect = lower value
# [31] = locus YJL095W, strain BCK1, stronger effect = lower value
# [32] = locus YJL128C, strain PBS2, stronger effect = lower value
# [33] = locus YJL157C, strain FAR1, stronger effect = lower value
# [34] = locus YJR016C, strain ILV3, stronger effect = lower value
# [35] = locus YJR066W, strain TOR1 (second series), stronger effect = lower value
# [36] = locus YJR066W, strain TOR1, stronger effect = lower value
# [37] = locus YKL048C, strain ELM1, stronger effect = lower value
# [38] = locus YKL067W, strain YNK1, stronger effect = lower value
# [39] = locus YKL101W, strain HSL1, stronger effect = lower value
# [40] = locus YKL193C, strain SDS22, stronger effect = lower value
# [41] = locus YKL203C, strain TOR2, stronger effect = lower value
# [42] = locus YLR113W, strain HOG1, stronger effect = lower value
# [43] = locus YLR133W, strain CKI1, stronger effect = lower value
# [44] = locus YLR403W, strain SFP1, stronger effect = lower value
# [45] = locus YML070W, strain DAK1, stronger effect = lower value
# [46] = locus YMR001C, strain CDC5, stronger effect = lower value
# [47] = locus YMR205C, strain PFK2 (second series), stronger effect = lower value
# [48] = locus YMR277W, strain FCP1, stronger effect = lower value
# [49] = locus YNL006W, strain LST8, stronger effect = lower value
# [50] = locus YNL020C, strain ARK1, stronger effect = lower value
# [51] = locus YNL161W, strain CBK1, stronger effect = lower value
# [52] = locus YNL183C, strain NPR1, stronger effect = lower value
# [53] = locus YNL207W, strain RIO2, stronger effect = lower value
# [54] = locus YNL222W, strain SSU72, stronger effect = lower value
# [55] = locus YNL307C, strain MCK1 (second series), stronger effect = lower value
# [56] = locus YOL078W, strain AVO1, stronger effect = lower value
# [57] = locus YOL136C, strain PFK27, stronger effect = lower value
# [58] = locus YOR061W, strain CKA2, stronger effect = lower value
# [59] = locus YOR119C, strain RIO1, stronger effect = lower value
# [60] = locus YOR231W, strain MKK1, stronger effect = lower value
# [61] = locus YOR329C, strain SCD5, stronger effect = lower value
# [62] = locus YPL031C, strain PHO85, stronger effect = lower value
# [63] = locus YPL153C, strain RAD53, stronger effect = lower value
# [64] = locus YPL204W, strain HRR25, stronger effect = lower value
# [65] = locus YPL209C, strain IPL1, stronger effect = lower value
# [66] = locus YPL256C, strain CLN2, stronger effect = lower value
# [67] = locus YPR025C, strain CCL1, stronger effect = lower value
# [68] = locus YPR106W, strain ISR1, stronger effect = lower value
# [69] = locus YPR111W, strain DBF20, stronger effect = lower value
# [70] = strain NNK1, stronger effect = lower value
# [71] = strain TSCII, stronger effect = lower value
smiles,measurement,setting,value
Cc1csc2ncnc(N3CCN(C(=O)Nc4ccc(SC(F)(F)F)cc4)CC3)c12,normalized growth,[1],1.01
same,normalized growth,[2],0.991
same,normalized growth,[3],0.999
same,normalized growth,[4],1
same,normalized growth,[5],0.979
same,normalized growth,[6],0.982
same,normalized growth,[7],0.994
same,normalized growth,[8],1
same,normalized growth,[9],0.995
same,normalized growth,[10],1
same,normalized growth,[11],0.908
same,normalized growth,[12],0.988
same,normalized growth,[13],0.993
same,normalized growth,[14],1
same,normalized growth,[15],0.937
same,normalized growth,[16],0.902
same,normalized growth,[17],0.912
same,normalized growth,[18],1.01
same,normalized growth,[19],1
same,normalized growth,[20],1.01
same,normalized growth,[21],0.918
same,normalized growth,[22],0.994
same,normalized growth,[23],0.925
same,normalized growth,[24],0.963
same,normalized growth,[25],0.867
same,normalized growth,[26],0.818 (active)
same,normalized growth,[27],0.866
same,normalized growth,[28],0.947
same,normalized growth,[29],0.927
same,normalized growth,[30],0.987
same,normalized growth,[31],0.868
same,normalized growth,[32],0.972
same,normalized growth,[33],0.88
same,normalized growth,[34],0.994
same,normalized growth,[35],0.65
same,normalized growth,[36],0.915
same,normalized growth,[37],0.931
same,normalized growth,[38],0.915
same,normalized growth,[39],0.903
same,normalized growth,[40],1
same,normalized growth,[41],0.977
same,normalized growth,[42],0.806 (active)
same,normalized growth,[43],0.909
same,normalized growth,[44],0.905
same,normalized growth,[45],0.886
same,normalized growth,[46],0.999
same,normalized growth,[47],0.903
same,normalized growth,[48],1
same,normalized growth,[49],0.997
same,normalized growth,[50],0.898
same,normalized growth,[51],1
same,normalized growth,[52],0.895
same,normalized growth,[53],0.987
same,normalized growth,[54],1
same,normalized growth,[55],0.866
same,normalized growth,[56],0.996
same,normalized growth,[57],0.869
same,normalized growth,[58],0.864
same,normalized growth,[59],0.967
same,normalized growth,[60],0.825
same,normalized growth,[61],1
same,normalized growth,[62],0.915
same,normalized growth,[63],0.914
same,normalized growth,[64],0.9
same,normalized growth,[65],1
same,normalized growth,[66],0.845 (active)
same,normalized growth,[67],0.998
same,normalized growth,[68],0.988
same,normalized growth,[69],0.987
same,normalized growth,[70],0.993
same,normalized growth,[71],0.983
CC1=C(C)C(=O)C(CCCCC#CCCCC#CCO)=C(C)C1=O,normalized growth,"locus YAL013W, strain DEP1, stronger effect = lower value",0.995
same,normalized growth,"locus YAL040C, strain CLN3, stronger effect = lower value",0.993
same,normalized growth,"locus YCL061C, strain MRC1 (second series), stronger effect = lower value",1
same,normalized growth,"locus YDR363W, strain ESC2, stronger effect = lower value",0.988
same,normalized growth,"locus YER002W, strain NOP16, stronger effect = lower value",0.996
same,normalized growth,"locus YMR263W, strain SAP30, stronger effect = lower value",1
same,normalized growth,"locus YNL128W, strain TEP1, stronger effect = lower value",0.998
same,normalized growth,"locus YNL175C, strain NOP13, stronger effect = lower value",1
same,normalized growth,"locus YNL197C, strain WHI3, stronger effect = lower value",0.997
same,normalized growth,"locus YNL224C, strain SQS1, stronger effect = lower value",0.984
same,normalized growth,"locus YOR083W, strain WHI5 (second series), stronger effect = lower value",0.975
Cc1cc(Sc2c([N+](=O)[O-])cc(C(F)(F)F)cc2[N+](=O)[O-])c(Cl)cc1Cl,normalized growth,[1],0.995
same,normalized growth,[2],1
same,normalized growth,[3],0.995
same,normalized growth,[4],0.995
same,normalized growth,[5],0.991
same,normalized growth,[6],0.999
same,normalized growth,[7],0.99
same,normalized growth,[8],0.995
same,normalized growth,[9],0.995
same,normalized growth,[10],0.99
same,normalized growth,[11],0.98
same,normalized growth,[12],0.993
same,normalized growth,[13],0.99
same,normalized growth,[14],0.978
same,normalized growth,[15],0.959
same,normalized growth,[16],0.97
same,normalized growth,[17],0.998
same,normalized growth,[18],0.992
same,normalized growth,[19],1
same,normalized growth,[20],0.997
same,normalized growth,[21],0.964
same,normalized growth,[22],0.996
same,normalized growth,[23],0.964
same,normalized growth,[24],1.01
same,normalized growth,[25],0.982
same,normalized growth,[26],0.928
same,normalized growth,[27],0.861
same,normalized growth,[28],0.988
same,normalized growth,[29],0.911
same,normalized growth,[30],0.996
same,normalized growth,[31],0.964
same,normalized growth,[32],0.955
same,normalized growth,[33],0.926
same,normalized growth,[34],1
same,normalized growth,[35],0.949
same,normalized growth,[36],0.961
same,normalized growth,[37],0.987
same,normalized growth,[38],0.994
same,normalized growth,[39],0.995
same,normalized growth,[40],0.999
same,normalized growth,[41],1
same,normalized growth,[42],1.02
same,normalized growth,[43],0.96
same,normalized growth,[44],0.931
same,normalized growth,[45],0.996
same,normalized growth,[46],1
same,normalized growth,[47],0.998
same,normalized growth,[48],0.995
same,normalized growth,[49],1
same,normalized growth,[50],0.924
same,normalized growth,[51],0.977
same,normalized growth,[52],1.04
same,normalized growth,[53],0.991
same,normalized growth,[54],0.991
same,normalized growth,[55],0.974
same,normalized growth,[56],0.995
same,normalized growth,[57],0.926
same,normalized growth,[58],0.967
same,normalized growth,[59],1.05
same,normalized growth,[60],0.976
same,normalized growth,[61],0.994
same,normalized growth,[62],0.928
same,normalized growth,[63],0.965
same,normalized growth,[64],0.947
same,normalized growth,[65],0.999
same,normalized growth,[66],0.99
same,normalized growth,[67],0.997
same,normalized growth,[68],0.996
same,normalized growth,[69],0.974
same,normalized growth,[70],0.99
same,normalized growth,[71],1
